# ALDH1A1 block – blocks purified human ALDH1A1 activity; P00352; Purified ALDH1A1, NADH fluorescence, propionaldehyde substrate; Potency, µM (doses to about 75.3 µM), for the others: at the top dose activity, negative = inhibition, usual class: inhibitors; 220,000 compounds, 7.3% hits; active = well fitted inhibition curve with a large enough effect, not every such curve was filed as active; inconclusive = small, poorly fitted or top-dose-only effect, or another doubt; inactive = no such curve, though single readings can be large or run the other way;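 also: plate controls were no enzyme wells and a reference inhibitor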
# Target sequence (P00352 whole entry, looked up): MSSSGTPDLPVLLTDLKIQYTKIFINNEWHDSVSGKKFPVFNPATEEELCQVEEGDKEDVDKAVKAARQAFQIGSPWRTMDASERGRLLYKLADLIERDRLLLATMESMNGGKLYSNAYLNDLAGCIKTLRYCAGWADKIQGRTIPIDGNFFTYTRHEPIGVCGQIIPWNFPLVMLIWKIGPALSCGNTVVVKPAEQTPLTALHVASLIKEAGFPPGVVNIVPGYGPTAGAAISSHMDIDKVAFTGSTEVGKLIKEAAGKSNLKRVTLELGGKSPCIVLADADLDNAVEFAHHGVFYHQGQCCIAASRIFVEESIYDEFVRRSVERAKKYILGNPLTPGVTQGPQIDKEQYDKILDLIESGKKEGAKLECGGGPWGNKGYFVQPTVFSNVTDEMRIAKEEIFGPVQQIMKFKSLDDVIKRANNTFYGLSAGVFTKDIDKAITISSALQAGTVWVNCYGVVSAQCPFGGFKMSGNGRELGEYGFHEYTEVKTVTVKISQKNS
# Sfp inh – inhibitors of Bacillus subtilis Sfp phosphopantetheinyl transferase; Q9F4F7; Biochemical Sfp PPTase activity, qHTS; Potency, µM, for the others: largest response in the series, negative = inhibition, hits mostly inhibitors; 310,000 compounds, 3.5% hits;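 also: the enzyme is Sfp with the accession as filed and its product quenches rhodamine fluorescence; 0% = enzyme reaction without inhibitor and -100% = no enzyme wells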
#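 Step 1, compound plus 15 nM Sfp-PPTase, 15 min, room temperature. Step 2, add rhodamine-CoA (5 uM) and BHQ-2-YbbR (12.5 uM). Step 3, read 525/598 nm fluorescence at 0 and 30 min.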
# PLK1 PBD inh – blocks phosphopeptide binding to human PLK1 polo-box domain | Potency, µM, for inactives: max response, negative = inhibition, actives largely listed as inhibitors | 360,000 compounds, 2.8% hits | Plk1 PBD binding of FITC phosphopeptide, fluorescence polarization | AID 720504; also: series mostly up to about 57 µM; nearly all actives have a fitted effect of over 65% in size
# VP16 counter – inhibits Gal4-VP16 luciferase reporter, ROR gamma counter-screen. Drosophila S2 Gal4-VP16 UAS-luciferase, luminescence, 20 h. Potency, µM (highest dose often 53.6 µM), for inactives: at the top dose activity, negative = inhibition, most hits filed as inhibitors. 310,000 compounds, 3.5% hits. AID 2546;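 also: Gal4-VP16 expression switched on by copper sulfate through the metallothionein promoter; nearly all actives have a fitted effect of over 50% in size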
# RORgamma inh – blocks mouse ROR gamma transcriptional activity; P51450; AID 2551; Drosophila S2 Gal4-RORgamma UAS-luciferase reporter, 20 h; 310,000 compounds, 5.4% hits; Potency, µM (top dose mostly 53.6 µM), for the others: at the highest dose activity change, negative = inhibition, hits mostly inhibitors; also: nearly all actives have a fitted effect of over 60% in size
#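 In this cell-based reporter format, copper sulfate (700 uM final) drives Gal4–ROR gamma fusion expression from a metallothionein promoter in Drosophila Schneider cells; compounds preincubated 1 hr, reporter read after 20 hr at ambient temperature.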
# * marks the source's active call; other numbers are inactive results; u = inconclusive; x = not tested or not shown; [ ] = remark or other dose. This is a sample that favours compounds with a hit; in the whole collection about 12% have one here. Unless noted, calls follow the shape of the dose curve; as a rule, active = well fitted curve in the direction sought with a large enough effect; inconclusive = small, poorly fitted or top-dose-only effect, or another doubt; inactive = no such curve, though single readings can be large; an effect the other way counts as inactive or inconclusive. Unless noted, % is scaled to controls: 0 for no effect and ±100 for the full control effect; potency is read from the fitted curve at half-maximal effect.
SMILES,ALDH1A1 block,Sfp inh,PLK1 PBD inh,VP16 counter,RORgamma inh
O=C1NC(=S)N/C1=C/c1cc([N+](=O)[O-])ccc1O,5µM*,u,-27%,2%,-18%
COc1ccc(S(=O)(=O)Cc2ccc(C(=O)NC(C)C)o2)cc1,u,-14%,21µM*,-1%,-11%
O=C(OCC(=O)N1CCc2ccccc21)C1=COCCO1,14µM*,-9%,-14%,-16%,u
COc1cc(CN2C[C@@H](CO)O[C@@H](n3cnc4c(NC5CCCC5)ncnc43)C2)cc(OC)c1OC,x,x,-7%,x,x
Cc1ccc(Cl)cc1NC(=O)COC(=O)CC1CCCCC1,x,x,8%,x,x
COc1cccc(/C=C2\CCc3ccccc3C2=O)c1,10%,-22%,-1%,11µM*,11µM*
COc1ccccc1OCC(=O)N/N=C/C=C/c1ccc([N+](=O)[O-])o1,-7%,0%,-5%,10µM*,11µM*
CCOc1ccc(NC(=O)COc2ccccc2)c([N+](=O)[O-])c1,6%,7%,24µM*,-7%,4%
COc1cc2[nH]c(=S)n(CC3CCCO3)c(=O)c2cc1OC (stereo unspecified),7.9µM*,-2%,-5%,u,u
Cc1ccc(CNC(=O)CSc2ccsc2[N+](=O)[O-])cc1,1%,5%,-18%,u,26%
CN(C(=O)CSc1nc2ccccc2c(=O)n1-c1ccc(F)cc1F)C1CCS(=O)(=O)C1 (stereo unspecified),x,x,-3%,x,x
O=S1(=O)N[C@@H](Cc2ccccc2)COc2cc(N3CCC[C@@H]3CO)ccc21,x,x,-3%,x,x
CCCC(=O)Nc1ccc(Cl)c(NC(=O)c2cccc(OC)c2)c1,2.8µM*,6%,-3%,5%,24%
Cc1ccc(CN(C)C(=O)COc2ccc(S(=O)(=O)N3CCCC3)cc2[N+](=O)[O-])c(C)c1,x,x,-9%,x,x
COC(=O)CC1C(C)(C)C(=O)C2CC3C4=CC(=O)OC(c5ccoc5)[C@]4(C)CCC3[C@@]1(C)C2=O (stereo partly specified),-2%,2%,x,-5%,5%
Cc1ncc(COP(=O)(O)O)c(C)c1O,3%[13.5 µM],x,x,x,x
CCOC(=O)C1(C)CCN1C(=O)c1cccc(C(F)(F)F)c1 (stereo unspecified),x,x,-3%,x,x
COc1cccc(N2CCN(C(=O)/C=C/c3ccco3)CC2)c1,u,8.9µM*,4%,-13%,15%
COc1cccc(/C=N/Nc2nc(Nc3ccccc3)nc(-n3nc(C)cc3C)n2)c1O,6%,21%,-4%,2.5µM*,1.1µM*
CCCCCC(=O)/C=C/[C@@H]1[C@@H](C/C=C\CCCC(=O)O)[C@@H](O)C[C@H]1O,6%,-4%,x,-2%,7%
COc1cccc(-c2cncnc2N(C)Cc2ccco2)c1,u,u,x,-7%,1%
COC(=O)CCCC1=CC2=C(c3ccccc3)C(=O)C(C)(OC(=O)C3CCCC3)C(=O)C2=CN1CCc1c[nH]c2ccccc12 (stereo unspecified),3.2µM*,u,1%,1%,9%
CCc1cc(C(=O)c2ccc(OC)cc2)c(NC(=O)CN2CCCC2)s1,10µM*,-12%,-8%,6%,2%
O=C(Nc1ccccc1)C1COc2ccccc2O1 (stereo unspecified),x,27%,-14%,19%,34%
CCN(CC)S(=O)(=O)N1CCC(C(=O)NC2CCCc3ccccc32)CC1 (stereo unspecified),u,2%,0%,-24%,-33%
SMILES,ALDH1A1 block,Sfp inh,PLK1 PBD inh,VP16 counter,RORgamma inh
CCCCCCCCCCCCCCC[C@@H](O)[C@H](CO)NC(C)=O,1%,29%,x,-1%,-11%
Cc1ccc2cc(CN(Cc3nnnn3Cc3ccco3)CC3CCCO3)c(=O)[nH]c2c1C (stereo unspecified),1.8µM*,-75%,-20%,-9%,-38%
CCCCc1c(C)[nH]c(=S)[nH]c1=O,x,-5%,-4%,3%,-11%
CCC(NC(=O)OCc1ccccc1)C(=O)Oc1ccc2ccc(=O)oc2c1 (stereo unspecified),x,-11%,30µM*,2%,26%
CC(=O)c1cc2c(cc1NC(=O)CSc1ncccn1)OCO2,x,x,-15%,x,x
COc1ccc(NS(=O)CCCc2ccccc2)cc1 (stereo unspecified),x,x,-9%,x,x
C/C(=N/NS(=O)(=O)c1ccc(C)cc1)c1c(O)c2ccccc2oc1=O,x,11%,-6%,-3%,5%
Cc1ccccc1OCCCN1C(=O)C(=O)c2cccc(C)c21,0.11µM*,-25%,u,11µM*,35µM*
Cc1c(C(=O)O)c(C(=O)O)nc2ccc(N3CCOCC3)cc12,u,40µM*,x,-22%,-6%
Cc1ccc(NC(=O)CN2C(=O)/C(=C3\SC(=S)N(C4CCS(=O)(=O)C4)C3=O)c3ccccc32)cc1 (stereo unspecified),1.4µM*,-3%,-11%,-2%,-5%
O=C(Cl)CCCCCCCC(=O)Cl,x,-3%,x,1%,-3%
CC(C)Nc1nc(NC(N)=S)nc(NC(C)(C)C)n1,u,-4%,u,u,11µM*
O=C(NNC(=O)c1ccccc1O)c1ccc(Cl)cc1,18%,14%,-5%,u,8.9µM*
O=C(Nc1ccccc1N1CCCC1)c1cccc(F)c1,x,12%,1%,x,x
Cc1ccc(N2C(S)=C(C#N)C(=O)NC2c2cccs2)cc1 (stereo unspecified),3%,35µM*,27µM*,u,u
CC(=O)c1c(C)[nH]c(C(=O)Nc2ccc(C)cn2)c1C,5%,17%,-3%,u,2µM*
COc1ccc(N2C(=O)C(Cl)=C(Oc3cccc(OC)c3)C2=O)cc1,18µM*,8.9µM*,1.9µM*,u,11µM*
Cc1cc(C)nc(NN=CC2=C(N3CCOCC3)/C(=C/c3ccc(Cl)cc3)CC2)n1,x,x,-3%,x,x
CCCCn1c(SCC(=O)NCc2ccco2)nc2cc(S(N)(=O)=O)ccc21,14µM*,u,-12%,-3%,22%
O=[N+]([O-])c1ccc(/C=C/C2=NN(c3ccccc3)C(c3ccco3)C2)cc1 (stereo unspecified),2%,40µM*,15%,20µM*,u
CN1CCN(C(=O)CCN2C(=O)/C(=C\c3ccc(Cl)cc3Cl)SC2=S)CC1,x,2%,42µM*,-2%,30%
CCCCCCCCN1C(=O)[C@H](CC(=O)NCCCN2CCCC2=O)C[C@@]2(C(=O)OC)CC(C)(C)CC=C12,x,x,1%,x,x
CC(=O)c1ccc(NC(=S)NC2CCCC(C)C2C)cc1 (stereo unspecified),u,-4%,-4%,u,5µM*
CC(C)[C@@H]1NC(=O)[C@H](CCCCN)NC(=O)[C@@H](Cc2c[nH]c3ccccc23)NC(=O)[C@H](Cc2ccc(O)cc2)NC(=O)[C@@H](NC(=O)[C@H](N)Cc2ccccc2)CSSC[C@@H](C(=O)N[C@@H](Cc2c[nH]c3ccccc23)C(N)=O)NC1=O,x,26%,x,-1%,3%

# Screening data: PubChem, National Center for Advancing Translational Sciences (NCATS)
